In PubChem BioAssay AID1362 (SRMLSC, 2008):
Screen size: about 190,000 compounds; about 4,000 (2.1%) were called active. No stated cut-off is given here; in the data, active means inhibition above about 58%; inactive means the rest, inconclusive results apart; tested in S. cerevisiae. What follows is part of a selection rich in actives, with near analogues and random picks from the rest.

Assay: growth inhibition of WT strain, primary screen, mitochondrial fusion inhibitor project, WT and mutant strains, chemical genetic (AID 1362)
Settings: mitochondrial fusion phenotypic screen, at 10 µM
[1] = WT strain, growth inhibition, stronger effect = higher value

| SMILES | inhibition [1] | inhibition (mutant strain inhibition) |
| --- | --- | --- |
| CCCCN(CC)CCCNC(=O)c1ccc(CSc2nc3ccncc3[nH]2)cc1 | 7.78% (inactive) | 7.15% |
| O=C1Nc2ccc([N+](=O)[O-])cc2C1=Nc1cccc(CO)c1 | 0.18% (inactive) | 6.98% |
| Cc1cccc(C(=O)NCC(=O)OCC(=O)N2CC3(C)CC2CC(C)(C)C3)c1 (centres undefined) | -4.43% (inactive) | 5.06% |
| OCCC#Cc1ccc(CN2CCN(Cc3ccsc3)C(CCO)C2)cc1 (centres undefined) | 2.66% (inactive) | -0.56% |
| CN1CCN(S(=O)(=O)c2cccc(C(=O)N3CCc4ccccc43)c2)CC1 | -3.09% (inactive) | -6.02% |
| COc1ccc(N2CCN(c3ccc([N+](=O)[O-])nc3)CC2)cc1 | 15.8% (inactive) | 8.11% |
| CCc1cccc2c(=O)c(C(=O)NCCCOC)c[nH]c12 | 4.61% (inactive) | 8.59% |
| Cc1cc(C)c(C2C3=C(Nc4c2c(C)nn4-c2ccccn2)c2ccccc2C3=O)c(C)c1 (centres undefined) | 78.7% (active) | 55% |
| COc1ccc(C(=O)CN(C(=O)c2ccc(Cl)cc2)N2C(=O)c3ccccc3C2=O)cc1 | 6.73% (inactive) | 27.8% |
| CCc1ccccc1NC(=O)/C(=C/c1ccccc1)c1ccccc1 | 64.8% (active) | 9.35% |
| S=C(NCC1COc2ccccc2O1)Nc1ccc(Br)cc1 (centres undefined) | 5.47% (inactive) | 7.77% |
| CN1CCCN(C(=O)C2CCCCC2)CC1 | 2.94% (inactive) | -4.71% |
| CCC(C)(C)NC(=O)CN(C(=O)C(=O)Nc1ccc2c(c1)OCCO2)C(C)(C)CC | -7.46% (inactive) | 6.56% |
| COc1ccccc1CNC(=O)C1Cc2ccccc2C(=O)O1 (centres undefined) | -29.6% (inactive) | -2% |
| CN(C(=O)COc1ccccc1)c1nnc(-c2ccncc2)s1 | 22.6% (inactive) | 9.04% |
| CCCCCNC(=O)c1cccnc1SCC(=O)Nc1ccccc1OC | -6.44% (inactive) | -24% |
| CSc1cccc(NC(=S)N(Cc2ccccc2)Cc2ccccn2)c1 | 65.9% (active) | 28.6% |
| CC(C)(C)NC(=O)NC(=O)COC(=O)Cc1c(F)cccc1Cl | -15.4% (inactive) | 1.6% |
| CC(C)Oc1ccc(CCc2nnc(SCC(=O)O)n2-c2ccccc2)cc1 | -10.3% (inactive) | 10.7% |
| CC(C)(C)OC(=O)N/N=C/c1cn(-c2ccccc2)nc1-c1cccnc1 | -8.33% (inactive) | -1.71% |
| COC(=O)N/N=C/c1cn(CCCOc2ccc(C)cc2)c2ccccc12 | 2.1% (inactive) | -14.3% |
| COC(=O)Cc1ccc(Oc2ncc(C(F)(F)F)cc2Cl)cc1 | 13.6% (inactive) | 17.5% |

| SMILES | inhibition [1] | inhibition (mutant strain inhibition) |
| --- | --- | --- |
| CCCC(=O)Nc1nnc(-c2ccccc2)o1 | -6.78% (inactive) | 13.2% |
| Cc1ccc(-n2nc3cc(Cl)c(NC(=O)c4ccco4)cc3n2)cc1 | 16.1% (inactive) | -7.45% |
| CCOC(=O)c1cnc(-n2nc(C)cc2C)nc1-n1nc(C)cc1C | -11.1% (inactive) | -5.08% |
| Cc1ccc(C)c(Cn2cnc3c(oc4ccccc43)c2=O)c1 | -1.67% (inactive) | -14.3% |
| Cc1n[nH]c(=O)n1-c1ccc(C(C)C)cc1 | -5.29% (inactive) | -2.69% |
| CSC1=N/C(=C\c2ccc3c(c2)OCO3)C(=O)S1 | 6.07% (inactive) | -0.28% |
| COc1cc(CNCCN(C)C)ccc1OCc1c(F)cccc1Cl | -7.23% (inactive) | 10.9% |
| CC(C)(CNCC(O)c1ccccc1)N1CCOCC1 (centres undefined) | 64% (active) | 5.08% |
| COCCN(C(=O)c1ccccc1F)c1c(N)n(Cc2ccccc2)c(=O)[nH]c1=O | 4.27% (inactive) | 0.13% |
| Cc1ccc(Cl)cc1NC(=O)C1CCN(S(C)(=O)=O)CC1 | -9.34% (inactive) | -12.3% |
| CCc1ccccc1NC(=S)N(CCN1CCCCCC1)Cc1ccco1 | -9.37% (inactive) | 22.4% |
| COn1c(-c2ccc(Cl)cc2Cl)nc2ncccc21 | 6.69% (inactive) | 2.12% |
| CN(c1ccccc1)S(=O)(=O)c1cc(C(=O)OCC(=O)N2CCN(C(=O)c3ccco3)CC2)ccc1Cl | -22.5% (inactive) | 9.01% |
| COc1cc(Cl)c(C)cc1NC(=O)CSc1nnc(-c2ccco2)n1CC(C)C | 63.4% (active) | 39.5% |
| Cc1ccccc1NCC(=O)N/N=C\c1ccc([N+](=O)[O-])s1 | 66.5% (active) | 43.8% |
| COc1cc(OC)cc(-c2nnc(N(C)C(=O)c3ccncc3)s2)c1 | -11% (inactive) | -7.45% |
| Cc1noc(COc2ccccc2OCc2onc(C)c2Cl)c1Cl | 64% (active) | 31.8% |
| Cc1cc(C(=O)CCl)c(C)n1CC1COc2ccccc2O1 (centres undefined) | 7.72% (inactive) | 25.4% |
| CC(Oc1ccc2ccccc2c1)C(=O)NNC(=S)NC(=O)c1ccco1 (centres undefined) | 86.5% (active) | 80.5% |
| NC(=O)C[n+]1cccc(C(N)=O)c1 | -12.7% (inactive) | -23.1% |
| CCOc1cc(/C=N/O)cc(Br)c1OC | -2.36% (inactive) | -20.3% |
| COc1cc(C)c(S(=O)(=O)N2CCOCC2)c(C)c1C | -12.4% (inactive) | -18.1% |

| SMILES | inhibition [1] | inhibition (mutant strain inhibition) |
| --- | --- | --- |
| NS(=O)(=O)c1ccc(N2C(=O)C3C4CC(C(Br)C4Br)C3C2=O)cc1 (centres undefined) | -2.55% (inactive) | -12.2% |
| Cc1cccc(NC(=S)N2CCCC(c3nc4ccccc4[nH]3)C2)c1 (centres undefined) | -10.4% (inactive) | 0.82% |
| C=CCC(CC=C)(C(N)=O)c1ccccc1 | -18.5% (inactive) | 6.11% |
| Cc1ccc(OCC(=O)Nc2ccc(S(=O)(=O)Nc3ccccn3)cc2)cc1 | -2.17% (inactive) | -9.5% |
| O=[N+]([O-])c1ccc2[nH]c3c(c2c1)CCCC3O (centres undefined) | -3.98% (inactive) | 12% |
| C=CCn1c(-c2ccc3[nH]c(C)c(C)c3c2)n[nH]c1=S | 9.01% (inactive) | 0.81% |
| Cc1ccccc1NC(=O)CNc1ccccc1N1CCCCC1 | 67.2% (active) | 13.6% |
| O=S(=O)(c1ccc2c(c1)OCCO2)N1CCc2ccccc21 | -3.01% (inactive) | -8.75% |
| COc1ccccc1N1CCN(CC(=O)NCCc2ccc(S(N)(=O)=O)cc2)CC1 | -0.9% (inactive) | 3.52% |
| Cc1cc(C(C)(C)C)cc(S(=O)(=O)Nc2ccc(C(=O)O)cc2)c1C | -13% (inactive) | 10.3% |
| CC(c1ccco1)N(C(=O)COc1ccccc1[N+](=O)[O-])c1ccccn1 (centres undefined) | 70.6% (active) | 2.58% |
| Cc1cc2ncn(CCCCOc3ccccc3)c2cc1C | 62.5% (active) | 44.6% |
| CN(C)c1ccc(C=NCCc2ccc(S(N)(=O)=O)cc2)cc1 | -3.5% (inactive) | -12.7% |
| Fc1ccc(Cn2nnnc2C(c2cccs2)N2CCCCCC2)cc1 (centres undefined) | 62.9% (active) | 11.4% |
| Cc1cccc(-c2ncc(CN3CCC(CO)(CCCc4ccccc4)CC3)cn2)c1 | 84.8% (active) | 70.5% |
| NC(=O)c1ccc(NC(=O)COC(=O)C(Cc2ccccc2)NC(=O)c2ccccc2)cc1 (centres undefined) | -21.4% (inactive) | -11.6% |
| NS(=O)(=O)c1cccc(NC(=O)CSc2nc3ccccc3n2-c2ccccc2)c1 | -7.39% (inactive) | 1% |
| Cc1cc(C)cc(NC(=O)CSc2ccccc2)c1 | -4.46% (inactive) | -13.2% |
| O=C(NCc1nnc(SCC(=O)N2CCCc3ccccc32)o1)c1ccccc1F | 1.27% (inactive) | -4.18% |
| COc1ccc(C2CC(=O)Nc3sc(=N)c4c(N)c(C#N)c(N)nc4c32)cc1OC (centres undefined) | -16.8% (inactive) | -4.44% |
| O=S(=O)(NCc1ccccc1)c1ccc(S(=O)(=O)N2CCCC2)cc1 | 5.86% (inactive) | -0.28% |
| CN(C)S(=O)(=O)c1cccc(NC(=O)COC(=O)/C=C/c2cccs2)c1 | 0.4% (inactive) | -0.76% |

| SMILES | inhibition [1] | inhibition (mutant strain inhibition) |
| --- | --- | --- |
| COc1cccc2cc(S(=O)(=O)c3ccc(C)cc3)/c(=N/NS(=O)(=O)c3ccc(C)cc3)oc12 | -19.1% (inactive) | 0.47% |
| Cc1cc(C)cc(OCC(=O)Nc2ccc(S(=O)(=O)Nc3ccccn3)cc2)c1 | -6.39% (inactive) | -7.44% |
| Cc1nc2ccccc2cc1OCc1ccc(F)cc1 | -15.6% (inactive) | -4.03% |
| O=C1OC(OC(=O)c2ccccc2Br)C(N2CCOCC2)=C1Cl (centres undefined) | -3.78% (inactive) | 5.3% |
| Cc1cccc(C)c1NC(=O)Nc1ccccc1-n1ccnc1 | 0.23% (inactive) | 6.61% |
| Cc1ccc(C(=O)O)cc1N1C(=O)CCCC1=O | -14.9% (inactive) | -14.6% |
| CC(=O)c1ccc(Oc2cc(C)nc(-n3nc(C)cc3C)n2)cc1 | -3.85% (inactive) | 8.66% |
| COC(=O)CSc1nccc(-c2cccs2)n1 | -15.2% (inactive) | 12.6% |
| O=C(Nc1cccc(S(=O)(=O)Nc2ccc(Cl)cc2)c1)c1ccc2c(c1)OCCO2 | 63.7% (active) | 29.9% |
| CSc1cc(C)[nH]c(=O)n1 | -8.71% (inactive) | -7.11% |
| Cc1ccccc1-c1n[nH]c(=S)n1C | -5.68% (inactive) | 4.36% |
| CCO[C@H]1OC(C(=O)N2CCCCCCC2)=C[C@@H](c2ccc(C(F)(F)F)cc2)[C@@H]1CCCO | -11% (inactive) | 9.51% |
| Clc1ccc(Nc2nc(-c3cccs3)cs2)nc1 | 78.8% (active) | 68.5% |
| CO/N=C/c1ccc(N2CCN(C(=O)c3cccc(Cl)c3)CC2)c([N+](=O)[O-])c1 | 36.5% (inactive) | 22.2% |
| COc1cc(NC(=O)c2cccnc2SC)cc(OC)c1 | -8.4% (inactive) | -8.46% |
| Cc1ccc(Cl)cc1NC(=S)N(CCN(C)C)Cc1cccs1 | 3.98% (inactive) | 13.3% |
| COc1ccc(Br)cc1CN(C)CC(=O)Nc1cc([N+](=O)[O-])ccc1OC | -3.27% (inactive) | 14% |
| O=C(CCCN1C(=O)/C(=C/c2ccccc2)SC1=S)Nc1ccc(O)cc1 | -11.2% (inactive) | 6.5% |
| Cc1ccc(CNC(=O)c2cccnc2Cl)cc1 | -14.3% (inactive) | -25.1% |
| CSCc1cc(N2CCOCC2)nc(SCc2ccc(Cl)cc2Cl)n1 | 79.1% (active) | 52.8% |
| COC(=O)C1=C(Nc2ccc(C)cc2)C=C(C)C(C(=O)OC)C1c1ccc(F)cc1 (centres undefined) | 72.8% (active) | -7.13% |
